hcDAF-12 act = H. contortus DAF-12 nuclear receptor activators, primary screen, cell-based, luminescence, HEK293, lit1-tk-luc reporter; activation, % at 6.8 µM; AID 652067, 2013; HEK293 hcDAF-12 lit1-tk-luc reporter; 0% DMSO, 100% Δ7-dafachronic acid; 370,000 compounds, 1.4% hits;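 active = activation above the mean of all tested compounds plus 3 SD, cut at about 5.5% in these data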;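 note: 100% = response to 3 µM Δ7-dafachronic acid high control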
DAX1 inh-1 = DAX1 (NR0B1) inhibitors, primary screen, cell-based, HEK293, Gal4-DAX1, luciferase luminescence; Nuclear receptor subfamily 0 group B member 1 (Homo sapiens), P51843; 340,000 compounds, 0.99% hits; AID 504766, 2011; inhibition, % at 6.75 µM; HEK293 Gal4-DAX1 luciferase reporter;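 active = inhibition above the mean over all tested compounds plus 3 SD, cut at about 4.2% in these data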;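 note: 0% = DAX1-transfected cells with DMSO and 100% = empty-vector control cells with DMSO; inhibition shows as a rise in luminescence from relieved DAX1 repression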
Target sequence (P51843 207-470 limits assumed): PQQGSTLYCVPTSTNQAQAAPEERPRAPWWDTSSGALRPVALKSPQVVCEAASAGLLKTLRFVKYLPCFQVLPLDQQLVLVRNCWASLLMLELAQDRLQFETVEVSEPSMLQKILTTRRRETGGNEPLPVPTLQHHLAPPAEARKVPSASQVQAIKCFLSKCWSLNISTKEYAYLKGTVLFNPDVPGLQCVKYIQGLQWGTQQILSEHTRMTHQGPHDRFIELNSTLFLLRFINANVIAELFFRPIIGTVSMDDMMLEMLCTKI
DAX1 inh-2 = DAX1 (NR0B1) inhibitors on StAR promoter, primary screen, cell-based, luminescence, SF-1 (NR5A1), full-length DAX-1. inhibition, % at 6.8 µM. AID 652010, 2013. 370,000 compounds, 1.1% hits. HEK293T StAR-luciferase reporter, SF-1/DAX-1 repression relief;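 active = inhibition above the mean over all tested compounds plus 3 SD, cut at about 3.6% in these data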;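 note: 0% = DAX-1 cells with DMSO and 100% = cells lacking DAX-1 with DMSO; higher inhibition means more luminescence from relief of DAX-1 repression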
ssDAF12 agonist = S. stercoralis DAF-12 nuclear receptor activators, primary screen, cell-based, luminescence, HEK293, GRIP1 co-expression, lit1-tk-luc; Nuclear hormone receptor DAF-12 (Strongyloides stercoralis); AID 652126, 2013; HEK293 ssDAF-12/GRIP1 lit1-tk-luc reporter; % of 3 µM dafachronic acid response; 370,000 compounds, 1% hits; activation, % at 6.8 µM;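 active = activation above the mean over all tested compounds plus 3 SD, cut at about 0.9% in these data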;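 note: 0% = DMSO-only wells and 100% = 3 µM delta7-dafachronic acid wells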
hgDAF-12 ag = H. glycines DAF-12 receptor agonists, primary screen, cell-based, luminescence, HEK293, GAL4 fusion, UAS-luciferase; activation, % at 6.8 µM; Nuclear hormone receptor DAF-12 (Heterodera glycines), GAL4 fusion; 370,000 compounds, 1.8% hits; HEK293 GAL4-hgDAF12 UAS-luciferase reporter, agonist luminescence; normalized to butyrate control;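 active = activation above a cutoff set at the mean of all screened compounds plus 3 SD, cut at about 10% in these data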;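 note: 0% = DMSO wells and 100% = sodium butyrate wells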
DAX1 conf = DAX1 (NR0B1) inhibitors relieving SF-1 repression, confirmation, cell-based, luminescence, HEK293T, full-length DAX-1, SF-1 activated StAR promoter; shares compounds with DAX1 inh-2; HEK293T StAR-promoter luciferase reporter, SF-1/DAX-1 repression; inhibition, % at 6.8 µM; 2,400 compounds, 87% hits; AID 652134, 2013;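 active = inhibition above the average of every tested compound plus 3 SD, cut at about 3.8% in these data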;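 note: 0% = DAX-1 cells with DMSO and 100% = no DAX-1 control cells with DMSO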
Target sequence (P51843 whole entry, looked up): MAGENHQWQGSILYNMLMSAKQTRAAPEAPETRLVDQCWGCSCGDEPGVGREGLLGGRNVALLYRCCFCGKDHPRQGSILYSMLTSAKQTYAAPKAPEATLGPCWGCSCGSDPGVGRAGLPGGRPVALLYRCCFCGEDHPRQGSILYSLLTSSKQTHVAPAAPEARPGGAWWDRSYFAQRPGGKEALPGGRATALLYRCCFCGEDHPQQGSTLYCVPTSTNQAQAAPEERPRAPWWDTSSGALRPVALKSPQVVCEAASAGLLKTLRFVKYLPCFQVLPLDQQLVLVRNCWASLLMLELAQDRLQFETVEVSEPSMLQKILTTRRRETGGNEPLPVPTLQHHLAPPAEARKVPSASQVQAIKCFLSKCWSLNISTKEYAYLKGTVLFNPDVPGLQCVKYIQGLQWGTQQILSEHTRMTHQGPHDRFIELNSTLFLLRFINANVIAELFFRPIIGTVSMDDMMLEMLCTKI
SF1 mutant ctr = StAR reporter signal changes without DAX1, counter-screen for DAX1 inhibitor project, cell-based, luminescence, AF-2 mutant SF-1, transactivation; AID 652136, 2013; shares compounds with DAX1 inh-2; inhibition, % at 6.8 µM; HEK293 StAR-luciferase, SF-1 AF2 mutant; 2,400 compounds, 78% hits;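 active = inhibition above the mean of all tested compounds plus 3 SD, cut at about 3% in these data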;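 note: 0% = DAX-1 transfected cells with DMSO and 100% = cells without DAX-1 with DMSO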
The depositor's hits bear a star; · = not tested or not shown. Rows were chosen to be rich in hits. Some 4.1% of all compounds tested hit in one or more screens of this group.

SMILES | hcDAF-12 act | DAX1 inh-1 | DAX1 inh-2 | ssDAF12 agonist | hgDAF-12 ag | DAX1 conf | SF1 mutant ctr
O=C(NN=C1CCC(=NNC(=O)c2ccccn2)CC1)c1ccccn1 | 5.5 | 0.2 | 5.7* | 0.5 | 16.9* | 1.2 | 0.7
Cc1ccc(CNC(=O)Cc2noc3ccccc23)cc1 | 3.4 | -0.1 | 9.5* | 0.1 | 11.4* | 8.2* | 4.8*
NC(=O)C1CCN(C(=O)c2cc3c(s2)CCCC3)CC1 | 1.1 | 1.7 | 5.7* | -0.8 | 6.5 | 4.9* | 2.4
Cc1cc(C)nc(N/N=C/c2sccc2C)n1 | -0.1 | 1.3 | 2.0 | -1.3 | 5.2 | · | ·
O=C(NNC(=S)Nc1ccccc1Cl)c1ccccc1Br | 4.0 | 0.8 | 15.2* | -0.1 | 11.3* | 11.5* | 6.1*
CC(Sc1ccccc1F)C(=O)Nc1ccc2c(c1)OCCO2 (stereo unspecified) | 3.9 | 1.8 | 4.9* | 0.9* | 9.7 | 6.5* | 4.0*
Cc1cnc(NC(=O)c2ccc3ncsc3c2)s1 | 5.1 | 2.4 | 12.7* | -0.4 | 12.5* | 15.1* | 6.7*
C=CCSc1nnc(NC(=O)C2=COCCO2)s1 | 5.7* | 3.2 | 6.8* | 0.1 | 8.4 | 7.1* | 6.6*
Cc1c(Cl)c([N+](=O)[O-])nn1CC(=O)N1CCCC1 | -0.6 | 0.7 | -0.1 | -0.5 | -1.5 | · | ·
CCCN1CCN(CCCNC(=O)c2ccc3c(c2)NC(=O)c2ccccc2S3)CC1 | 1.1 | 1.0 | 6.1* | -0.6 | 2.0 | 4.4* | 1.1
CC1(C2CC2)NC(=O)N(CC(=O)N2CCN(c3ccccc3)CC2)C1=O (stereo unspecified) | 0.0 | 0.0 | 6.7* | -0.6 | 1.1 | 0.2 | -0.1
Cc1sc(NC(=O)CSC2=NCCS2)nc1-c1ccccc1 | -2.4 | -1.8 | -1.6 | -1.7 | -3.1 | · | ·
CCCCN(C)CCNC(=O)CN1C(=O)CSc2ccc(S(=O)(=O)N3CCCC3)cc21 | -0.2 | 1.0 | 7.2* | -0.7 | 1.8 | 3.3 | 0.6
O=C(N1CCOCC1)N1CCN(c2nc(-c3ccccc3)cs2)CC1 | 0.1 | 1.3 | 0.2 | -0.8 | 1.8 | · | ·
O=C(CCNC(=O)c1ccc(Cl)cc1)NCCC1=CCCCC1 | 0.6 | 1.5 | 5.4* | -0.3 | 9.4 | 5.8* | 5.8*
COC(=O)Nc1nc2ccc(C(=O)c3cccs3)cc2[nH]1 | -1.3 | 0.0 | 8.7* | 0.1 | -1.0 | 48.8* | -4.4
Cc1cccc(-c2cc3nc4c(c(NCc5ccco5)n3n2)CCCC4)c1 | 0.2 | 1.6 | 5.0* | -0.1 | 11.7* | 5.4* | 3.1*
COc1cccc(-c2nnc(-c3ccc4ccccc4c3)o2)c1 | 4.4 | 2.8 | 5.5* | -0.4 | 10.0 | 14.8* | 6.1*
O=C(CCSCc1ccc(Cl)cc1)NCCC1=CCCCC1 | 2.0 | -0.5 | -0.3 | -0.7 | -0.1 | · | ·
COc1ccc(N2CCN(C(=O)c3cc4c(s3)CCCCC4)CC2)cc1 | -0.1 | 0.5 | 4.5* | -0.8 | 2.0 | 2.8 | 1.9
COc1ccc(C(=O)NCCC2=CCCCC2)cc1 | 5.6* | -3.0 | 5.5* | 1.2* | 10.4 | 10.3* | 2.1
COC(=O)[C@]12C[C@H](CC(=O)NCc3cccs3)C(=O)N(Cc3ccco3)C1=C[C@H](COCc1ccccc1)O[C@@H]2C | -1.3 | · | -0.6 | -1.8 | 3.0 | · | ·
COC(=O)c1cc(Br)cn1S(=O)(=O)c1ccccc1 | -1.7 | 1.4 | 0.3 | -1.4 | -2.2 | · | ·
CCNC(=O)C1CCCN(C(=O)c2cnc3ccccc3n2)CC1 (stereo unspecified) | 0.1 | · | 0.1 | -0.5 | 1.2 | · | ·
C[C@H]1[C@@H](NC(=O)c2ccc(Cl)c(C(F)(F)F)c2)CC[C@@]23CCCN2C(=O)CCC[C@@H]13 | -1.8 | · | · | -1.7 | -0.1 | · | ·
SMILES | hcDAF-12 act | DAX1 inh-1 | DAX1 inh-2 | ssDAF12 agonist | hgDAF-12 ag | DAX1 conf | SF1 mutant ctr
Nc1nc(SCc2ccccn2)c2ncn(C3OC(CO)C(O)C3O)c2n1 (stereo unspecified) | 0.0 | 0.3 | -0.3 | -1.4 | -0.1 | · | ·
Cc1cc(C)c2nc(SCC(=O)N3CC(=O)Nc4ccccc43)c(C#N)cc2c1 | -1.8 | -1.5 | 4.8* | -0.6 | -1.9 | 10.5* | -7.5
COC(=O)c1cc(NC(=O)c2c(Cl)cnn2C)cc(C(=O)OC)c1 | -2.0 | -1.7 | 0.0 | -1.2 | -0.8 | · | ·
Nc1c(C(=O)Nc2ccc3c(c2)OCCO3)nnn1Cc1ccccc1Cl | 1.6 | -0.3 | 7.0* | -0.6 | 6.8 | 9.1* | 5.5*
CCOc1ccc(S(=O)(=O)Nc2ccc(C(=O)NCC3(N4CCCCC4)CCCCC3)cc2)cc1 | 0.9 | 2.3 | 8.7* | -0.9 | 1.2 | 8.3* | 4.9*
Cc1ccc(C(=O)Nc2nc(=O)n(C(=O)CC(C)C)s2)cc1 | -0.3 | 1.1 | 0.5 | -0.8 | -0.4 | · | ·
CN(C)S(=O)(=O)c1cccc(NC(=O)/C=C/c2ccccc2[N+](=O)[O-])c1 | 0.5 | 0.2 | -0.3 | -0.8 | 2.1 | · | ·
CSc1cccc(NC(=O)/C=C/c2ccco2)c1 | 4.6 | 0.8 | 1.1 | 0.1 | 6.8 | · | ·
CCN1CCN(Cc2ccc(NC(=O)Nc3ccccc3Cl)cc2)CC1 | 2.9 | 4.6* | 5.4* | -0.1 | 11.2* | 11.0* | 8.6*
O=C(N/N=C/c1cc(Br)c(O)c(Br)c1)c1cc2c(ccc3ccccc32)o1 | -0.9 | -0.8 | 5.2* | -0.5 | 3.7 | 2.9 | 0.7
Cc1cccc(NS(=O)(=O)c2cccc(C(=O)NCC3(N4CCCCC4)CCCCC3)c2)c1 | 1.6 | 0.7 | 5.0* | -1.0 | 0.8 | 3.2 | 1.5
COc1ccc(-c2ccc(NC(=O)c3ccco3)cc2)nn1 | 3.5 | -3.8 | 9.0* | -0.2 | 8.1 | 12.9* | 1.4
CC(C)Oc1ccc(C(=O)Nc2ccc(N3CCCCC3)cc2)cc1 | 1.5 | -0.4 | -0.2 | -0.5 | 1.0 | · | ·
N#CC(Sc1ccccn1)c1ccc(Cl)cc1 (stereo unspecified) | -2.4 | 0.0 | -0.6 | -1.1 | 0.3 | · | ·
CC(=O)N1CCN(C(=O)CSc2nc3cccnc3n2C)CC1 | -1.1 | · | -0.9 | -0.8 | -0.9 | · | ·
Cc1nc2cc(NC(=O)N3c4ccccc4CC3C)ccc2o1 (stereo unspecified) | 6.0* | 2.1 | 5.2* | 1.2* | 6.2 | 6.8* | 4.1*
COc1ccccc1/C=C(\NC(=O)c1cccc(C)c1)C(=O)Nc1ccccn1 | -1.9 | 0.3 | 0.1 | -1.0 | -0.2 | · | ·

Screening results from PubChem BioAssay.
